The values below come from PubChem BioAssay (NCI).

Molecules are shown by their SMILES. About 83,000 compounds went through this panel and 20% of them were active in at least one assay; those are over-represented in the sample as a whole.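 How to read the values: 0–100, growth inhibition (40 = 60% inhibited); 0, no net growth; -100 to 0, cell death (-40 = 40% of starting cells died; -100 = all dead).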 A number with no mark means an inactive call. Calls of active or inactive are those of the source. The calls were made as follows: active = growth percent below 10; inactive = the rest.

The test system of this assay is HL-60(TB) leukemia. As to the kind of experiment: NCI-60 one-dose screen, 48 h (100 = growth as untreated, 0 = no growth, -100 = all killed). The note with it: 10 µM unless noted.
`C=C[C@]1(C)C=C2C(=O)[C@@]3(O)OC[C@@]4(CCCC(C)(C)C43O)C2(O)C(O)C1` (stereo not given in full): the growth was -73.9% (active).
As for `CCCC(=O)Oc1ccc2ccccc2c1`, the figure is 98.5%.
For the compound `COc1ccc(-c2cs/c(=N\N=C\c3ccc(O)cc3O)n2/N=C/c2ccc(O)cc2O)cc1`, the growth was -32.6% (active).
As for `CC(=Nc1ccccc1)C1=C(O)C(Cc2cccc(F)c2)NC1=O` (stereo not given), the figure is -15.2% (active); as for `COc1ccc(C(=O)c2cc3c(N)c(C(=O)Nc4cccc(Cl)c4)sc3nc2C)cc1`, -45.3% (active); as for `CCN(CCN(C)C)C(=O)CNCc1cc(C(N)=O)ccn1`, 88.7%.
As for `COc1cc2c(cc1-c1c(C)noc1C)ncc1nc(C3CCCCC3)n(C3CCC(OC(F)F)CC3)c12` (stereo not given), the figure is -25.1% (active); as for `CCOC(=O)c1c(C)nc2c(c1N)/C(=C/c1cccs1)C(=O)N2c1ccc(OC)cc1`, 90.2%; as for `O=C(OCc1ccccc1)n1nnc2ccccc21`, 111%.
As for `CC1=C2[C@@H](CC1)[C@]1(C)O[C@@](C3CCNCC3)(C[C@H]1OC(=O)CO)[C@H]2OC(=O)/C=C/c1ccccc1`, the figure is 97.1%.
Consider `COc1ccc(-c2cc3c(nn2)-c2ccccc2C3=O)cc1`, for which the growth was 57.4%.
As for `Cc1cc(C)c(-c2c(O)c(Br)c(-c3c(C)cc(C)c(Br)c3C)c(O)c2Br)c(C)c1Br`, the figure is 27.3%; as for `COC(=O)c1nc(-c2ccccc2)oc1S(=O)(=O)N1CCC(C(N)=O)CC1`, -33.2% (active); as for `CCCCNC(=O)c1ccc(OCC)cc1`, 99.5%.
As for `Cc1nn(-c2ccc(F)cc2)c2ncnc(Oc3ccc(NC(=O)Nc4ccc(Cl)c(C(F)(F)F)c4)cc3)c12`, the figure is 99%.
As for `O=C1C=CC2(NN=C(c3ccccc3)N2c2cccc(Cl)c2)C(Cl)=C1` (stereo not given), the figure is 33%; as for `S=C(SSC(=S)N(c1ccccc1)c1ccccc1)N(c1ccccc1)c1ccccc1`, 85.1%; as for `CN1CCN(C(=O)[C@]23CCC(C)(C)C[C@H]2C2=CC[C@@H]4[C@@]5(C)C/C(=C/c6ccncc6)C(=O)C(C)(C)[C@@H]5CC[C@@]4(C)[C@]2(C)CC3)CC1`, -41.7% (active).
Regarding `C[N+](C)(C)CCOC(OCC[N+](C)(C)C)(c1ccccc1)c1ccccc1`, the growth is 110%.
As for `O=C(C1CCC1)N1N=C(c2ccc(-n3ccc(C(F)(F)F)n3)cc2)CC1c1ccc[nH]1` (stereo not given), the figure is 97.8%.
As for `Clc1ncnc2nc[nH]c12`, the figure is 101%.
As for `O=C1/C(=C/c2ccc([N+](=O)[O-])cc2)CN(C(=O)CCN2CCC(=NO)CC2)C/C1=C\c1ccc([N+](=O)[O-])cc1`, the figure is 2.62% (active); as for `Cc1ccc(SC2c3ccc(C)cc3Oc3nc(N)c(C#N)c(N)c32)cc1` (stereo not given), -6.43% (active); as for `CN(C)/C(N)=N/N=C(\c1ccccc1)c1ccccn1`, 98.5%.
`COc1c(F)cc(-n2c(C(=O)N3CC(F)C3)cc3cccnc32)cc1F`: the growth is 98.3%.
As for `CC(=O)[C@@H]1CC[C@]2(C(=O)n3ccnc3)CC[C@]3(C)[C@H](CC[C@@H]4[C@@]5(C)Cc6c([nH]c7ccccc67)C(C)(C)[C@@H]5CC[C@]43C)[C@@H]12`, the figure is 90.9%; as for `CC1=C(C(=O)Nc2ccccc2)C(c2ccc3c(c2)OCO3)NC(=S)N1` (stereo not given), 104%.
Take `COc1ccc(C2CC(c3ccc(OC)c(OC)c3)=NN2C(=O)c2cc(OC)c(OC)c(OC)c2)cc1` (stereo not given): the growth is 5.49% (active).
As for `COc1cc2c(cc1-c1c(C)noc1C)ncc1nc(-c3ccccn3)n([C@H](C)COC(F)F)c12`, the figure is 33.6%; as for `N=S(c1ccccc1[N+](=O)[O-])c1ccccc1[N+](=O)[O-]`, 10.1%.
As for `O=C(NNc1nc(Cl)nc(N2CCN(C(c3ccccc3)c3ccccc3)CC2)n1)c1ccccc1`, the figure is -22.5% (active); as for `Cc1ccc(-c2nc(N3CCCNCC3)c3oc(-c4ccccc4)nc3n2)cc1`, -69.7% (active); as for `C(=C1c2ccccc2-c2ccccc21)c1ccncc1`, 9.03% (active).
As for `C=C[C@@H]1C[C@@H]2Cc3ccccc3N1O2`, the figure is -12.8% (active); as for `Cc1ccc2nc3c(cc2c1)CSc1nnc(-c2ccc[nH]c2=S)n1N3`, 102%; as for `Oc1ccc(Cl)cc1C(c1cc(Cl)ccc1O)C(Cl)(Cl)Cl`, 69%.
For the compound `COc1cc(C2C(C#N)=C(N)Oc3cc4c(cc32)OCO4)cc2c1OCO2` (stereo not given), the growth was -43% (active).
As for `COc1ccc(NC(=O)c2ccc(C(F)(F)F)nc2Nc2ccc(Cl)cc2C)cc1Cl`, the figure is 4.78% (active); as for `CCCCCCn1c(-c2ccc(C(=O)O/N=C(\N)c3ccc4c(c3)OCO4)cc2)nc(-c2ccccc2)c1-c1ccccc1`, -51.1% (active); as for `CCCCCN1C=C/C(=C\C(=O)N(C)c2cccc3ccccc23)c2ccccc21`, 97.1%.
